Compound activity as filed in PubChem BioAssay.
PRMT1 FP inh: blocks human protein arginine methyltransferase 1. Q99873. recombinant PRMT1, activity-based probe fluorescence polarization. inhibition, % at 2.79 µM. 1.3% of 370,000 active. AID 652257;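 active = inhibition above about 21% made by adding two undisclosed values, limit read from the data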
Target sequence (Q99873 whole entry, looked up): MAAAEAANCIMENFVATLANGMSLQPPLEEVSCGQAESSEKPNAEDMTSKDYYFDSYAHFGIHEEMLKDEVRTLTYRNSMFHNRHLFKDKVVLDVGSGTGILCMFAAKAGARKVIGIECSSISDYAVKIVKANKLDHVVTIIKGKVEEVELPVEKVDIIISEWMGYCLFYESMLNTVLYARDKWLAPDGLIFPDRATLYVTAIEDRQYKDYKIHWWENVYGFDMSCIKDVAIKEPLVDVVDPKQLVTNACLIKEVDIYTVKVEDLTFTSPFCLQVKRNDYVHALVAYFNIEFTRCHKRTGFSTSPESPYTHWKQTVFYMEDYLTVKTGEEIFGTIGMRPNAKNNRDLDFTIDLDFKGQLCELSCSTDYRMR
LEDGF integ inh: blocks HIV-1 LEDGF/p75-dependent DNA integration. TR-FRET IN-LEDGF/p75 DNA integration, Eu/Cy5. inhibition, % at 3.7 µM. 0.64% of 370,000 active;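 active = inhibition above the screen-wide mean plus 3 SD, cut at about 13% in these data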;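 note: signal is the Cy5 over europium emission ratio at 671 and 618 nm; 0% = plate median of compound wells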
MBD2 inh: blocks human MBD2 binding to methylated DNA | Q9UBB5 | inhibition, % at 4.4 µM | TR-FRET, MBD2 binding to methylated oligonucleotide | 0.31% of 370,000 active; in the data active = inhibition above about 13%
UHRF1 binding: human UHRF1 methylated DNA binding inhibitors | UHRF1 binding to methylated oligo, TR-FRET | inhibition, % at 4.4 µM | 0.75% of 370,000 active | AID 687016; in the data active = inhibition above about 21%;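 note: UHRF1 SRA domain binding a hemimethylated CpG hairpin DNA probe; 0% = median of test compound wells and 100% = reference inhibitor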
PRMT1 inh conf: PRMT1 (human) inhibition, FP confirmation; shares compounds with PRMT1 FP inh; recombinant His-PRMT1, activity-based probe fluorescence polarization; inhibition, % at 2.79 µM; 42% of 3,300 active; AID 687036;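 active = mean inhibition across replicates above the hit cutoff derived for the earlier primary screen, cut at about 22% in these data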
Starred values were filed as active, the others as inactive; x = no result given. In the library only some 2.5% were active in any assay of this set; here they are far more common.

SMILES	PRMT1 FP inh	LEDGF integ inh	MBD2 inh	UHRF1 binding	PRMT1 inh conf
O=C(O)CN1C(=O)C=CC1=O	64*	5	-4	4	75*
Clc1ccc(Cl)c(-c2nn3c(COc4ccccc4)nnc3s2)c1	28*	-3	0	6	0
Cc1cccc(NC(=O)CN2C(=O)N/C(=C/c3ccc(C)o3)C2=O)c1	65*	4	-1	88*	50*
CCNC(=O)C1CCCN(C(=O)C(c2ccccc2)c2ccccc2)CC1 (configuration not stated)	2	-3	4	3	x
C=CC(C)n1c(Br)nc2c1c(=O)[nH]c(=O)n2C (configuration not stated)	-5	-1	2	-3	x
COC(=O)[C@@]1(C)[C@H]2C(=O)N(Cc3ccccc3)C(=O)[C@H]2[C@H]2CN=C(SCc3ccccc3)N21	0	-2	-1	1	x
Nc1cc(N)nc(SCC(=O)NCC(=O)Nc2ccc(F)c(F)c2F)n1	0	0	3	1	x
O=C1C=CC(=O)N1CCCCCCN1C(=O)C=CC1=O	93*	-2	2	0	90*
Oc1ccccc1C(=S)N1CCN(C(=S)c2ccccc2O)CC1	42*	-4	4	3	19
O=c1/c(=C/c2ccco2)sc2n1CN(c1cccc(Br)c1)CN=2	12	11	3	-6	x
O=C(CCNc1ccccc1)c1cccc([N+](=O)[O-])c1	36*	-3	-4	0	30*
CC(=O)c1sc2nc(-c3cccs3)cc(C(F)(F)F)c2c1N	31*	-1	0	-3	20
CC(=O)Nc1ccc(NC(=O)CSc2cn(CC(=O)N3CCOCC3)c3ccccc23)cc1	2	3	1	-4	x
Cc1cc([N+](=O)[O-])ccc1NC(=O)CSc1nnc(C)n1C	3	-4	3	0	x
COc1cccc(-c2cnc(C(O)c3c(C)cccc3C)[nH]2)c1 (configuration not stated)	0	3	-2	-2	x
Cc1ccc2nc(-c3ccc(NC(=O)CSc4nnc(-c5cccc(Cl)c5)n4Cc4ccco4)cc3)sc2c1	47*	-1	3	-2	13
COc1ccc(-c2cn(-c3ccc(C)c(C)c3)c(=S)[nH]2)cc1OC	31*	-3	-3	-1	18
COC(=O)[C@]12C[C@H](CC(=O)NCCc3ccccc3OC)C(=O)N(CCc3ccc(OC)c(OC)c3)C1=C[C@H](C1CCCC1)O[C@@H]2C	0	-3	-6	-3	x
CC(=O)c1c(C)[nH]c(C(=O)OCC(=O)NCc2ccc(Cl)cc2)c1C	168*	2	0	0	-2
COc1ccc2[nH]c(C)c(CCN(Cc3cccs3)C(=S)Nc3ccccc3)c2c1	29*	8	-12	-11	11
O=C(c1ccc(-c2ccc([N+](=O)[O-])cc2)o1)N1CCCCC1	46*	0	9	6	11
CN(C)S(=O)(=O)c1cccc(N=C2NN=C(c3ccccc3)CS2)c1	54*	-5	2	-3	39*
CC(C)=CCC[C@](C)(O)C1CC[C@]2(C)C1[C@H](O)CC1[C@@]3(C)CC[C@H](O[C@@H]4O[C@H](CO)[C@@H](O)[C@H](O)[C@H]4O[C@@H]4O[C@H](CO)[C@@H](O)[C@H](O)[C@H]4O)C(C)(C)C3CC[C@]12C (some centres not stated)	1	2	-3	3	x
CCOc1ccc(N=CNc2ccc(OCC)cc2)cc1	2	-1	-2	0	x
COc1ccc(OC)c(NC(=O)CSc2sc3c(O)cc(=O)[nH]c3c2C#N)c1	26*	0	-1	10	13
SMILES	PRMT1 FP inh	LEDGF integ inh	MBD2 inh	UHRF1 binding	PRMT1 inh conf
CC(=O)Nc1ccc(-c2ccnc3c2CC(C)(C(=O)Nc2cccc(OC(F)(F)F)c2)O3)cc1 (configuration not stated)	5	2	0	0	x
N#Cc1cccc(N=c2ssnc2Cl)c1	100*	0	0	2	92*
CNC(=O)C[C@H]1C(=O)N(c2ccccc2)C[C@@H]1CSC	-2	2	-2	-3	x
COc1ccc2c(c1)C(=O)/C(=C/C=C/c1ccccc1)CC2	2	1	-4	0	x
N#C/C(=C\c1ccccc1)C(=O)NNS(=O)(=O)c1cccc([N+](=O)[O-])c1	43*	10	4	3	4
Cc1ccc(F)cc1NC(=O)COC(=O)c1ccc2ncsc2c1	8	3	-1	0	x
CCOC(=O)c1c(-c2ccco2)csc1NC(=O)COC(=O)c1cnc(C)cn1	36*	11	0	12	4
CC(C)Sc1nc(SCC(=O)O)c2c3c(sc2n1)COC(C)(C)C3	2	-3	0	-1	x
CCOc1ccccc1NC(=O)CCCc1ccc(OC)c(C)c1	-1	0	-2	-1	x
CCCCCCn1c(=O)[nH]c2nc3cc(N)ccc3nc2c1=O	124*	4	-25	-67	104*
Oc1ccc(N=Nc2ccccc2)o1	35*	3	1	1	49*
CC(=O)Nc1ncc2c(n1)CC(c1ccco1)CC2=O (configuration not stated)	0	-3	-3	-2	x
O=c1[nH]c2ccc(Cl)cc2c(-c2ccccc2)c1SC(=S)N1CCOCC1	27*	-3	3	-14	16
O=c1[nH]nc(CNc2ccc(C(F)(F)F)cc2)c2ccccc12	-1	-1	-2	-2	x
COC(=O)C1CSC2c3ccccc3C(=O)N12 (configuration not stated)	32*	1	-5	3	21
Cc1ccc(NCc2ccc(O)c3ncccc23)cc1	5	0	-4	-5	x
O=C1C=C(N2CCOCC2)c2cccc3cccc1c23	102*	0	-13	-13	-2
S=C(NCc1ccco1)Nc1cc(-c2ccccc2)[nH]n1	32*	10	6	29*	29*
N/C(Cc1ccc(Cl)cc1Cl)=N\OC(=O)c1cccs1	-2	0	6	8	x
O=C(N/N=C/c1sc(=O)[nH]c1-[n+]1ccc2ccccc2c1)c1ccccc1[O-]	95*	-2	-8	-14	3
CC(C)(C)NC(=O)COc1ccc(S(=O)(=O)N2CCCC2)cc1	-2	2	-2	2	x
Cc1ccc(S(=O)(=O)Oc2cccc([N+](=O)[O-])c2)cc1	3	3	5	2	x
COc1ccc(-c2c(-c3cc(OC)cc(OC)c3)n(C)c3ccc(-c4cnc(N)nc4)cc23)cc1	-3	-5	2	0	x
CN(C)/C=C(/C(=O)c1ccccc1Cl)S(=O)(=O)c1ccccc1	1	0	-2	1	x
COc1ccc(NC(=O)C(c2ccc(OC)cc2)n2c(=O)c(-c3ccco3)nc3ccccc32)cc1 (configuration not stated)	2	-4	2	-4	x
O=C(O)c1cccc(S(=O)(=O)Nc2ccc([N+](=O)[O-])cc2O)c1	5	-1	-2	4	x
